Laboratory results reported in the supplement of paper PMC4206461.

Test system: Pseudomonas aeruginosa PA14 dppBCDF deletion mutant
Experiment: respiration area under curve with compound as sole nitrogen source, 24 h (OmniLog AUC (arbitrary units)); higher = more respiration / better utilisation as nitrogen source, active = 2000 or more; extreme values may be limits of the assay
Method: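 Biolog Phenotype MicroArray plates PM6-PM8: each di/tripeptide is the sole nitrogen source. Tetrazolium reduction was read in the OmniLog every 15 min for 24 h at 37°C and summarised as area under the respiration curve (arbitrary units). Values below 2000 count as no respiration. Strain is the dipeptide ABC transporter deletion mutant.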

Compound	respiration area under curve
N[C@@H](Cc1c[nH]c2ccccc12)C(=O)N[C@@H](Cc1c[nH]c2ccccc12)C(=O)O (plate: PM7)	436 (inactive)
CC(C)C[C@H](NC(=O)[C@H](CC(C)C)NC(=O)[C@@H](N)CC(C)C)C(=O)O (plate: PM8)	1800 (inactive)
CC[C@H](C)[C@H](NC(=O)CNC(=O)CN)C(=O)O (plate: PM8)	1 (inactive)
C[C@H](N)C(=O)N[C@@H](CO)C(=O)O (plate: PM6)	6740 (active)
CC(C)[C@H](NC(=O)[C@@H](N)CCCN=C(N)N)C(=O)O (plate: PM6)	7970 (active)
CC(C)C[C@H](N)C(=O)N[C@H](C(=O)O)C(C)C (plate: PM7)	9340 (active)
CC(C)[C@H](N)C(=O)N1CCC[C@H]1C(=O)O (plate: PM8)	0 (inactive)
N[C@@H](CO)C(=O)N[C@@H](Cc1ccccc1)C(=O)O (plate: PM7)	968 (inactive)
C[C@H](N)C(=O)N1CCC[C@H]1C(=O)O (plate: PM6)	717 (inactive)
CC(C)[C@H](N)C(=O)N[C@@H](CC(N)=O)C(=O)O (plate: PM7)	5280 (active)
CSCC[C@H](N)C(=O)N[C@H](C(=O)O)C(C)C (plate: PM7)	1430 (inactive)
CSCC[C@H](NC(=O)[C@@H](N)[C@@H](C)O)C(=O)O (plate: PM7)	204 (inactive)
CC(C)C[C@@H](N)C(=O)N[C@@H](Cc1ccc(O)cc1)C(=O)O (plate: PM8)	0 (inactive)
C[C@H](NC(=O)[C@@H](N)Cc1ccc(O)cc1)C(=O)O (plate: PM7)	8840 (active)
CC(C)C[C@H](N)C(=O)N1CCC[C@H]1C(=O)O (plate: PM8)	0 (inactive)
CSCC[C@H](N)C(=O)N[C@@H](Cc1c[nH]c2ccccc12)C(=O)O (plate: PM7)	2520 (active)
NCC(=O)N[C@@H](CCCN=C(N)N)C(=O)O (plate: PM6)	7970 (active)
NC(N)=NCCC[C@H](NC(=O)[C@@H](N)Cc1c[nH]c2ccccc12)C(=O)O (plate: PM7)	11800 (active)
N[C@@H](Cc1c[nH]c2ccccc12)C(=O)NCC(=O)O (plate: PM7)	6.75 (inactive)
CSCC[C@H](N)C(=O)N[C@@H](Cc1ccc(O)cc1)C(=O)O (plate: PM8)	55.2 (inactive)

Compound	respiration area under curve
N[C@@H](Cc1ccc(O)cc1)C(=O)N[C@@H](Cc1ccccc1)C(=O)O (plate: PM7)	3450 (active)
C[C@H](NC(=O)CCN)C(=O)O (plate: PM8)	0 (inactive)
CC[C@H](C)[C@H](NC(=O)[C@@H](N)Cc1ccc(O)cc1)C(=O)O (plate: PM8)	5950 (active)
NCC(=O)NCC(=O)NCC(=O)O (plate: PM8)	5.75 (inactive)
CC(C)[C@H](N)C(=O)N[C@H](C(=O)O)C(C)C (plate: PM7)	1580 (inactive)
C[C@@H](O)[C@H](N)C(=O)NCC(=O)O (plate: PM7)	0.75 (inactive)
C[C@H](NC(=O)[C@@H](N)CCCN=C(N)N)C(=O)O (plate: PM6)	8890 (active)
CSCC[C@H](NC(=O)[C@@H](N)CCCN=C(N)N)C(=O)O (plate: PM6)	9400 (active)
CC(NC(=O)C(N)CC(=O)O)C(=O)O (stereo not given) (plate: PM8)	12.2 (inactive)
CC(C)C[C@H](NC(=O)[C@@H](N)CC(=O)O)C(=O)O (plate: PM6)	0 (inactive)
CC(C)C[C@H](NC(=O)[C@@H](N)C(C)C)C(=O)O (plate: PM7)	3160 (active)
N[C@@H](Cc1c[nH]c2ccccc12)C(=O)N[C@@H](Cc1ccc(O)cc1)C(=O)O (plate: PM7)	236 (inactive)
N[C@@H](Cc1ccccc1)C(=O)N[C@@H](Cc1c[nH]c2ccccc12)C(=O)O (plate: PM7)	85 (inactive)
CC[C@H](C)[C@H](N)C(=O)N[C@@H](Cc1ccc(O)cc1)C(=O)O (plate: PM6)	11 (inactive)
CSCC[C@H](NC(=O)[C@@H](N)CO)C(=O)O (plate: PM7)	88.8 (inactive)
NC(N)=NCCC[C@H](N)C(=O)N[C@@H](Cc1c[nH]c2ccccc12)C(=O)O (plate: PM6)	7640 (active)
CC(C)[C@H](N)C(=O)N[C@@H](CCC(N)=O)C(=O)O (plate: PM8)	1010 (inactive)
N[C@@H](Cc1c[nH]c2ccccc12)C(=O)N[C@@H](CO)C(=O)O (plate: PM7)	106 (inactive)
C[C@@H](O)[C@H](NC(=O)CN)C(=O)O (plate: PM6)	15.8 (inactive)
CC(C)C[C@H](N)C(=O)N[C@H](CC(C)C)C(=O)O (plate: PM8)	0 (inactive)
